Assay results from the supplement of paper PMC11732987, “Enantioselective OTUD7B fragment discovery through chemoproteomics screening and high-throughput optimisation” (Communications Chemistry, 2025).

Columns and labels:
Experiment in all cases: log2 ratio of Biotin-Ahx-Ub-VS probe labelling (fragment/DMSO); higher = less target engagement (more negative = stronger competition), active = hit call of the paper (q ≤ 0.05, log2 ratio ≤ -1)
Settings in all cases: compound concentration: 200 uM; treatment time: 3 h
USP9X = USP9X (UniProt Q93008)
How it was run: (§1)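 HEK293T lysate (495 µg per sample, in Tris/CHAPS/IGEPAL buffer with protease inhibitors) was exposed in triplicate for 3 h to fragment at 200 µM or to vehicle, then to Biotin-Ahx-Ub-VS at 0.5 µM final for 1 h. Labelled DUBs were enriched on NeutrAvidin, digested with LysC and trypsin, and analysed by diaPASEF LC-MS/MS. Spectronaut label-free quantities were normalised to the global median, and values are average log2 ratios of fragment over vehicle from an unpaired t-test. Only proteins with ≥2 unique peptides were used.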

UniProt O00487 = molecular target: UniProt O00487
How it was run: as §1

UniProt O00507 = molecular target: UniProt O00507
How it was run: as §1

UniProt P51784 = molecular target: UniProt P51784
How it was run: as §1

UniProt Q5T2D3 = molecular target: T1, UniProt Q5T2D3
T1 sequence (whole entry): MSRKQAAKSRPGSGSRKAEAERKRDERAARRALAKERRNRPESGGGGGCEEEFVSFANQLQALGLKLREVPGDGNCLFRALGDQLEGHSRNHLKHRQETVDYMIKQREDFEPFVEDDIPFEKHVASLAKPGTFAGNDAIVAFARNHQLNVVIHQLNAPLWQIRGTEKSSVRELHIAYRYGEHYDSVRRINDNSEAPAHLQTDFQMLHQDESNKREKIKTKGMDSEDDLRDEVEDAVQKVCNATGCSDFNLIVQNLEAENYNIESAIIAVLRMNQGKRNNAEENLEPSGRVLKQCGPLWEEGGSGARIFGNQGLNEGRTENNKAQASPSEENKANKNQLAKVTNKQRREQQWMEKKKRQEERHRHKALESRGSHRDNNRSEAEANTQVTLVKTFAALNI
How it was run: as §1

UniProt Q8TE49 = molecular target: T2, UniProt Q8TE49
T2 sequence (whole entry): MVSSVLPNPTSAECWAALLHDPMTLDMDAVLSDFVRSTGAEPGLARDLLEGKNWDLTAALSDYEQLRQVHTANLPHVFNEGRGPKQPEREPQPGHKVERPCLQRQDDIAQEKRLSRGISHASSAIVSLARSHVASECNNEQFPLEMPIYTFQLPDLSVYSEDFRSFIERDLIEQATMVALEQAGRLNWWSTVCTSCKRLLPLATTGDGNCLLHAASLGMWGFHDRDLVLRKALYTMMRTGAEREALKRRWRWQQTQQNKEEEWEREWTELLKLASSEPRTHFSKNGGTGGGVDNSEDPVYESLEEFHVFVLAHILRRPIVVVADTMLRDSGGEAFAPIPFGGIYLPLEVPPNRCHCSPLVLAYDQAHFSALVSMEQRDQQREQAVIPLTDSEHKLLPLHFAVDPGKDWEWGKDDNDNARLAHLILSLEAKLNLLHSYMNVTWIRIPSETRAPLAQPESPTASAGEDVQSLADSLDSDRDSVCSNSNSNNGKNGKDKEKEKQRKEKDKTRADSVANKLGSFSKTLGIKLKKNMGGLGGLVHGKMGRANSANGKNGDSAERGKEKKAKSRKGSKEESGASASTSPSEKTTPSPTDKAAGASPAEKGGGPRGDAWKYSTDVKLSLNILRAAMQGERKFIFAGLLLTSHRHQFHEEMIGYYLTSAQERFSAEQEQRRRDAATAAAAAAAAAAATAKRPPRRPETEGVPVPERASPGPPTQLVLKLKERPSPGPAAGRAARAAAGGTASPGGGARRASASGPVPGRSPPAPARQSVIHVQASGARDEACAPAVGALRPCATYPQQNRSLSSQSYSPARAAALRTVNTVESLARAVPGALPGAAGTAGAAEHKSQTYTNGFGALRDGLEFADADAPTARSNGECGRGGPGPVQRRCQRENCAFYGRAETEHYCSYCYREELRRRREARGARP
How it was run: as §1

UniProt Q9P2H5 = molecular target: T3, UniProt Q9P2H5
T3 sequence (whole entry): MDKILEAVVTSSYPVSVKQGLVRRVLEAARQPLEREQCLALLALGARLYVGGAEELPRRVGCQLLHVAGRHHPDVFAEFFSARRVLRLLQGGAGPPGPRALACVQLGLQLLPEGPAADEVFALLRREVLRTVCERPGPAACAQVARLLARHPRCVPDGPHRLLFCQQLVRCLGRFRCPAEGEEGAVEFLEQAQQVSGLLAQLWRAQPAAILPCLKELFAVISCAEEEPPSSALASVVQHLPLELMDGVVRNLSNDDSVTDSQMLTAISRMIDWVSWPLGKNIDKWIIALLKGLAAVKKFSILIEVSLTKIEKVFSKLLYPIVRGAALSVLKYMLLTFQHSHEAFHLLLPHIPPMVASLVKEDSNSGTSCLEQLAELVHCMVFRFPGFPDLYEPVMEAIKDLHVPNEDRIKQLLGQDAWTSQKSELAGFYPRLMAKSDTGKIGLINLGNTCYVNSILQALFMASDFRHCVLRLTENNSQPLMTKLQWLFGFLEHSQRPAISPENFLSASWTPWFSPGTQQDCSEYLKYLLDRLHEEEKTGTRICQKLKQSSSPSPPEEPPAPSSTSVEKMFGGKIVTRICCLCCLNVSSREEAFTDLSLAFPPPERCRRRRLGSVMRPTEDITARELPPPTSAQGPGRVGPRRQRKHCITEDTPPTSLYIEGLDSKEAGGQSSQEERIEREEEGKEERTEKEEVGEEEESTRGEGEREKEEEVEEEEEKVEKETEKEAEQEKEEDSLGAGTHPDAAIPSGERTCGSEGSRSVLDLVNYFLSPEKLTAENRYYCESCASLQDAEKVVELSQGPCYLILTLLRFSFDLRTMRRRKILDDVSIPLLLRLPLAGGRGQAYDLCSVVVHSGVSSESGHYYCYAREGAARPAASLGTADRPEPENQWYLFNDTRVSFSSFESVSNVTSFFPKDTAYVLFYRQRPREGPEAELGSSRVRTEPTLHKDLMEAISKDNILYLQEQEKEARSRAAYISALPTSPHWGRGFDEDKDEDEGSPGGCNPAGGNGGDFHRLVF
How it was run: as §1

UniProt Q9UGI0 = molecular target: T4, UniProt Q9UGI0
T4 sequence (whole entry): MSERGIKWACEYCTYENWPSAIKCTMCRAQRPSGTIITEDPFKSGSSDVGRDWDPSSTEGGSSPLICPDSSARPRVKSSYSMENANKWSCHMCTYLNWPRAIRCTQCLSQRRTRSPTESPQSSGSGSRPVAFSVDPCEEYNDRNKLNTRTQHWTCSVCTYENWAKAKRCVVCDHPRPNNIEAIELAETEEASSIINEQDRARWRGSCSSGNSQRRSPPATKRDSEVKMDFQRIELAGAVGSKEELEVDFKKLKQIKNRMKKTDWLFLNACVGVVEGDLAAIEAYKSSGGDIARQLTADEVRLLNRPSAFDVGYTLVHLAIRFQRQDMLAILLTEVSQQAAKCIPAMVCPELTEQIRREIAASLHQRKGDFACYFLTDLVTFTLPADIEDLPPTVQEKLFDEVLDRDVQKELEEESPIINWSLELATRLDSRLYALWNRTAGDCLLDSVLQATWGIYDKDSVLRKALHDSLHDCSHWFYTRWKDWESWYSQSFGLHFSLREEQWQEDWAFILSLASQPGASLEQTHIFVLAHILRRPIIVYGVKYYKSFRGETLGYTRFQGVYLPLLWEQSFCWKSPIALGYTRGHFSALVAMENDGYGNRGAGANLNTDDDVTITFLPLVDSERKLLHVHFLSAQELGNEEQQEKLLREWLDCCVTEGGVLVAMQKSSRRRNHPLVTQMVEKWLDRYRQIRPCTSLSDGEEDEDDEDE
How it was run: as §1

YOD1 = molecular target: T5, YOD1 (UniProt Q5VVQ6)
T5 sequence (whole entry): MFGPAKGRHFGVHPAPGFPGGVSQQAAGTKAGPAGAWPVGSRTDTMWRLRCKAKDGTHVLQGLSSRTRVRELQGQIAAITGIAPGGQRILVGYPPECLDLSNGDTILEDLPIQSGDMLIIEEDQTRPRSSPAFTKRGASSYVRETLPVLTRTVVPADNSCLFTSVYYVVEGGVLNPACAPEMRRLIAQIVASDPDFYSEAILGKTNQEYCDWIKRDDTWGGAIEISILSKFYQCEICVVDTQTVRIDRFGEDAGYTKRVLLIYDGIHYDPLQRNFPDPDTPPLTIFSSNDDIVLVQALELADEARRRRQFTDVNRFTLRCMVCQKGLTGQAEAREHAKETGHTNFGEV
How it was run: as §1

Measured: log2 ratio of Biotin-Ahx-Ub-VS probe labelling

UniProt O00507, sequence (O00507 whole entry): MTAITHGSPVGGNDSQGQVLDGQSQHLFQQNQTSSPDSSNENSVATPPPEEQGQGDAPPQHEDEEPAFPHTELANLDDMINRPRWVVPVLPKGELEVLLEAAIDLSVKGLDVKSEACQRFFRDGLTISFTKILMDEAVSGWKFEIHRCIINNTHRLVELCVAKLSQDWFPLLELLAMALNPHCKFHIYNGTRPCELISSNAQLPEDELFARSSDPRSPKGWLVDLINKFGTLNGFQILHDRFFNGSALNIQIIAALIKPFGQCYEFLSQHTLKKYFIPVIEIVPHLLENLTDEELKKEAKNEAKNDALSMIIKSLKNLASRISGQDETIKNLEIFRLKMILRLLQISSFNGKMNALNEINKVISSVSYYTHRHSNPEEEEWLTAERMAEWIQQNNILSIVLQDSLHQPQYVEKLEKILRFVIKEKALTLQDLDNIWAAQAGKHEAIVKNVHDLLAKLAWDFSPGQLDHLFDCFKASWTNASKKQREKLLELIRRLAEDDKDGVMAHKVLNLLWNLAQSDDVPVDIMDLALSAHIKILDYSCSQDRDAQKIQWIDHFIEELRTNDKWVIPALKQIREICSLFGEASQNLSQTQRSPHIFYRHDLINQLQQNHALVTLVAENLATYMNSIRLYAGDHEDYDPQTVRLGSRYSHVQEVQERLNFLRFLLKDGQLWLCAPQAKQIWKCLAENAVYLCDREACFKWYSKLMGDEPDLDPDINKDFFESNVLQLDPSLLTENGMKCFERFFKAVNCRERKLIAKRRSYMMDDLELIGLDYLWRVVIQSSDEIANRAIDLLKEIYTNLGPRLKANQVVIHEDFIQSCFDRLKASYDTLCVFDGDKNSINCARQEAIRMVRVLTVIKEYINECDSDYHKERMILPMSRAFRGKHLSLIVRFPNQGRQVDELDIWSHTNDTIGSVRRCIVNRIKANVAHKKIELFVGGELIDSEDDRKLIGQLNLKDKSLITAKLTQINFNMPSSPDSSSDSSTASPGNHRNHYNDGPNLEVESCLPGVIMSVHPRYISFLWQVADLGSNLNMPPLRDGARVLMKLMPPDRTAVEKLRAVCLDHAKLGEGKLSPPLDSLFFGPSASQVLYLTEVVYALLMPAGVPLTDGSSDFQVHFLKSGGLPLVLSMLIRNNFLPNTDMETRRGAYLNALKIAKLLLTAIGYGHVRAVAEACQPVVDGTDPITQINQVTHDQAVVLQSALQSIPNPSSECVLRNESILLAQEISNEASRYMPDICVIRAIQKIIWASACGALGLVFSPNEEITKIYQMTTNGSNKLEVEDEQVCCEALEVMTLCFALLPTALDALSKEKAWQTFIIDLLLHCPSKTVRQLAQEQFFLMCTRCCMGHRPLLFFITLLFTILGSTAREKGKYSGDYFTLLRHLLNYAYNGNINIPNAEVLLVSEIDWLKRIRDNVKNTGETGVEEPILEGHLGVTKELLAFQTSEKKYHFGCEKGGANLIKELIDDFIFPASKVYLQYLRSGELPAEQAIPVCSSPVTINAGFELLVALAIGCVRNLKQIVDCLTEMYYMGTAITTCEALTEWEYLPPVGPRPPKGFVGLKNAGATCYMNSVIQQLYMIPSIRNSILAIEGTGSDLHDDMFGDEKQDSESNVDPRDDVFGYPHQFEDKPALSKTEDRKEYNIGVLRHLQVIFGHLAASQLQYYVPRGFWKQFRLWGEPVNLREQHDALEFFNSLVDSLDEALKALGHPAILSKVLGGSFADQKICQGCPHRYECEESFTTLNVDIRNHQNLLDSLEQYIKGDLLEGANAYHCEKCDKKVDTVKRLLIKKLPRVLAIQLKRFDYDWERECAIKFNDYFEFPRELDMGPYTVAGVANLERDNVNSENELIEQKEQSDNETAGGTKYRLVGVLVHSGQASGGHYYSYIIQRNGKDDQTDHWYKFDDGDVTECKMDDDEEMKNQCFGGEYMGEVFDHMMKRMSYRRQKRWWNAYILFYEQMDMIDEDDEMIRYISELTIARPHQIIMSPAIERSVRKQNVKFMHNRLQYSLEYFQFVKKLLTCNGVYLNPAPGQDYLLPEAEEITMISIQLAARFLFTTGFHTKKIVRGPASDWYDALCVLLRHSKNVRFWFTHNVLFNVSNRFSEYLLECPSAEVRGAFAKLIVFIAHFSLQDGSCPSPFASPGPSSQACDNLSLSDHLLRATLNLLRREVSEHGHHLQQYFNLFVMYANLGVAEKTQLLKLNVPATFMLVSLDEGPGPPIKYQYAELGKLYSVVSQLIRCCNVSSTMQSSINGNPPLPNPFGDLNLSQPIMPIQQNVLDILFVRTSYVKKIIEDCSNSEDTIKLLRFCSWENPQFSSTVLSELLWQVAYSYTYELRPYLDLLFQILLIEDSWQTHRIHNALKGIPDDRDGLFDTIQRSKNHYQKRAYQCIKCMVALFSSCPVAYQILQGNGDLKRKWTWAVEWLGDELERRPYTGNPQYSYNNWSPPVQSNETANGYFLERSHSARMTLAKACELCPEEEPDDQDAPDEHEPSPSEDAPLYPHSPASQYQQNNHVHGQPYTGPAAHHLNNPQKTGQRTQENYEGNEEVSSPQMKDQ
UniProt O00487, sequence (O00487 whole entry): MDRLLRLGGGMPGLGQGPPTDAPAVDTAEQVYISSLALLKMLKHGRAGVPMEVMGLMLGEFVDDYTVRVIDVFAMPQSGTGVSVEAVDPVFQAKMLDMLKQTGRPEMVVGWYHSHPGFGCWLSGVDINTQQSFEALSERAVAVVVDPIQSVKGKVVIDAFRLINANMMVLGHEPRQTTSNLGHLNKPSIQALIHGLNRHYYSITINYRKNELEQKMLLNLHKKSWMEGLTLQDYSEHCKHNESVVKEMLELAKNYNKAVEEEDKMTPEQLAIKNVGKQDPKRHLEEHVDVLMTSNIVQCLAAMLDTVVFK
UniProt P51784, sequence (P51784 whole entry): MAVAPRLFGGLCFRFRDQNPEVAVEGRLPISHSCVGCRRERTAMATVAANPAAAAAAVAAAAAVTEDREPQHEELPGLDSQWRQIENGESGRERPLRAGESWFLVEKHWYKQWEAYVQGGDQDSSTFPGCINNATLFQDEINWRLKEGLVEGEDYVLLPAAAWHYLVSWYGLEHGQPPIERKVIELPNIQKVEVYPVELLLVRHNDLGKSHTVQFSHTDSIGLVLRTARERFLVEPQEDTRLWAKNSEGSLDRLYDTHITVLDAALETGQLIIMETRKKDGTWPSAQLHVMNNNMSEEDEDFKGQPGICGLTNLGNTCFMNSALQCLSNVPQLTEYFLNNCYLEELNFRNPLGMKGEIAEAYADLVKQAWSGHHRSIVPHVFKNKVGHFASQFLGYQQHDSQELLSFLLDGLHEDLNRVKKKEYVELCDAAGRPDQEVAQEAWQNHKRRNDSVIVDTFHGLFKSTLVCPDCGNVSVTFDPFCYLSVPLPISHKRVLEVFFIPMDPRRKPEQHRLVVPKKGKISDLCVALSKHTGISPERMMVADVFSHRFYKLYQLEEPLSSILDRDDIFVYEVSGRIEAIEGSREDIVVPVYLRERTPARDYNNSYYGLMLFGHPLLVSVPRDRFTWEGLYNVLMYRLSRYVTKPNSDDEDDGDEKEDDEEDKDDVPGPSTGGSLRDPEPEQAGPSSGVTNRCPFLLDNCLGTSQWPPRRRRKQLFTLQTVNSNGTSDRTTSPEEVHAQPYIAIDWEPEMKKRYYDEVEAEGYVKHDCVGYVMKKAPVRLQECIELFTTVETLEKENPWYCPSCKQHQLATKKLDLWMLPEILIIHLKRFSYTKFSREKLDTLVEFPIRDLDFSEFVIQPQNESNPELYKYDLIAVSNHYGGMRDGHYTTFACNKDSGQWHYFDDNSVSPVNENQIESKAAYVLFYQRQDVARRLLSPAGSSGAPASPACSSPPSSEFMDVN

NC(=O)C1CCCN(C(=O)CCl)C1 (centres undefined)
inactive: USP9X -0.029 | UniProt O00487 -0.0923 | UniProt O00507 -0.185 | UniProt P51784 -0.0378 | UniProt Q5T2D3 0.103 | UniProt Q8TE49 0.0487 | UniProt Q9P2H5 -0.0803 | UniProt Q9UGI0 -0.698 | YOD1 0.00724
